The values below come from PubChem BioAssay (Tox21).

Molecules are shown by their SMILES. Inconclusive results are not listed. A number with no mark means an inactive call. The source made the active and inactive calls. Unless noted, calls follow the shape of the dose curve; as a rule, active = well fitted curve in the direction sought with a large enough effect in the repeat runs; inconclusive = weak or mixed curves; inactive = no such curve, though single readings can be large; an effect the other way counts as inactive or inconclusive.

Assay [1] is described as follows: qHTS assay to identify small molecule agonists of the peroxisome proliferator-activated receptor delta (PPARd) signaling pathway - cell viability counter screen (AID 743211). Also: nearly all actives have a fitted effect of over 55% in size. Put shortly: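 Counter screen for cytotoxicity run in parallel with the PPARd reporter screen. Beta-lactamase reporter HEK293H cells exposed to compounds 17 h; ATP-based CellTiter-Glo luminescence quantified viability.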

Assay [2] in a line: qHTS assay to identify small molecule antagonists of the peroxisome proliferator-activated receptor delta (PPARd) signaling pathway - cell viability counter screen (AID 743213). Also: nearly all actives have a fitted effect of over 50% in size. Put shortly:
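HEK293H cells with the PPARd UAS-bla reporter, co-treated 17 h at 37 C with compounds and L165041 (300 nM final), were lysed with CellTiter-Glo. Luminescence indicated viable cell content.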
A general note: qHTS replaces the single test concentration by a dilution series.

Assay [3] addresses Vitamin D3 receptor (Homo sapiens) (UniProt P11473). Kind of assay: qHTS assay to identify small molecule agonists of the vitamin D receptor (VDR) signaling pathway (AID 743222; calls by dose curve). Put shortly: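 Fluorescence from cleaved LiveBLAzer B/G FRET substrate served as readout. VDR-bla cells had been treated 16 h at 37C with test compounds in DMSO, following a 4 h settling period, and substrate was loaded for 2 h at RT.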

Assay [4] has the same target. Kind of assay: qHTS assay to identify small molecule antagonists of the vitamin D receptor (VDR) signaling pathway (AID 743223; active = well fitted inhibition curve with a large enough effect in the signal ratio in the repeat runs, not every such curve was filed as active; the % refers to the signal ratio). Put shortly: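 Cells carrying a VDR-driven beta-lactamase reporter (VDR-bla) were co-treated with compound and 3 nM final 1alpha,25-dihydroxyvitamin D3 for 16 h at 37C; reporter activity was measured as FRET substrate fluorescence after 2 h at room temperature.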

Assay [5] in a line: qHTS assay to identify small molecule agonists of the vitamin D receptor (VDR) signaling pathway - cell viability counter screen (AID 743224). Also: nearly all actives have a fitted effect of over 50% in size. Also: potency is read from the fitted curve at half-maximal effect. Summed up: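 Compounds were pin-transferred onto VDR-bla cells plated 4 h earlier; following 16 h incubation at 37C, cell viability was quantified by CellTiter-Glo luminescence after 30 min at room temperature.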
A short description of assay [6]: qHTS assay to identify small molecule agonists of the NFkB signaling pathway - cell viability counter screen (AID 1159515; calls by dose curve; also: series mostly up to about 61 µM; nearly all actives have a fitted effect of over 55% in size). Summed up: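 Parallel cytotoxicity counter screen in ME-180 cells carrying an NFkB-response-element beta-lactamase reporter, 2,000 cells/well. Compound exposure lasted 5 hr at 37 C, 5% CO2. Cell viability was quantified by CellTiter-Glo luminescence.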

The nature of assay [7]: qHTS assay to identify small molecule agonists of the endoplasmic reticulum stress response signaling pathway (AID 1159516; active = well fitted activation curve with a large enough effect in the signal ratio in the repeat runs, not every such curve was filed as active; the % refers to the signal ratio; also: potency is read from the fitted curve at half-maximal effect). Put shortly: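 Using a HeLa line with an ESRE-driven beta-lactamase gene, agonist activity was measured by FRET substrate fluorescence (460 and 530 nm emission) after cells were treated with compounds for 5 hr at 37 C and 5% CO2.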
Assay [8] is described as follows: qHTS assay to identify small molecule agonists of the endoplasmic reticulum stress response signaling pathway - cell viability counter screen (AID 1159517; calls by dose curve;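 also: HeLa cells carrying an ER stress response element beta-lactamase reporter; series mostly up to about 61 µM; nearly all actives have a fitted effect of over 50% in size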). Put shortly: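 ESRE-bla HeLa cells (1,500/well) were plated overnight at 37 C and exposed to compounds for 5 hr. After the 2 hr beta-lactamase substrate read, CellTiter-Glo went into the same wells, and luminescence was read after 30 min at room temperature.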

Assay [9] in a line: qHTS assay to identify small molecule antagonists of the retinoid-related orphan receptor gamma (ROR-gamma) signaling pathway - cell viability counter screen (AID 1159520). Also: nearly all actives have a fitted effect of over 50% in size. Summed up: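 Cytotoxicity was read from cellular ATP (CellTiter-Glo luminescence) after 16 hr at 37 C with 1 uM doxycycline induction. The inducer was added 2 hr after compound transfer to Tet-on ROR gamma CHO cells.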

Assay [10] addresses Nuclear receptor ROR-gamma (Homo sapiens) (UniProt P51449). As to the kind of experiment: qHTS assay to identify small molecule antagonists of the retinoid-related orphan receptor gamma (ROR-gamma) signaling pathway (AID 1159521). Put shortly: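 Cells were plated, rested 4 h at 37 C, exposed to compounds for 2 h, then given 1 uM final doxycycline hyclate to induce RORγ expression. After 16 h, ONE-Glo luminescence from the ROR response element reporter was measured.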

Assay [11] can be described thus: qHTS assay to identify small molecule agonists of the AP-1 signaling pathway - cell viability counter screen (AID 1159525; calls by dose curve; also: nearly all actives have a fitted effect of over 55% in size). Summed up: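 Intracellular ATP by Cell Titer Glo luminescence (30 min, RT) in the same ME-180 AP-1-bla wells after the 5 h compound exposure at 37 °C. Normalised to tetra n-octyl ammonium bromide and DMSO controls.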
For assay [12], the target named is Retinoic acid receptor RXR-alpha (Homo sapiens) (UniProt P19793). As to the kind of experiment: qHTS assay to identify small molecule agonists of the RXR signaling pathway (AID 1159527; calls by dose curve; also: nearly all actives have a fitted effect of over 35% in size). Put shortly: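 Cells plated at 2,000/well, rested 5 hr at 37 C, pin-dosed with DMSO compound solutions, incubated 16 hr, then loaded with B/G FRET substrate for 2 hr at RT before dual-emission fluorescence reading.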
Chain of Retinoic acid receptor RXR-alpha (Homo sapiens) (P19793 whole entry, looked up): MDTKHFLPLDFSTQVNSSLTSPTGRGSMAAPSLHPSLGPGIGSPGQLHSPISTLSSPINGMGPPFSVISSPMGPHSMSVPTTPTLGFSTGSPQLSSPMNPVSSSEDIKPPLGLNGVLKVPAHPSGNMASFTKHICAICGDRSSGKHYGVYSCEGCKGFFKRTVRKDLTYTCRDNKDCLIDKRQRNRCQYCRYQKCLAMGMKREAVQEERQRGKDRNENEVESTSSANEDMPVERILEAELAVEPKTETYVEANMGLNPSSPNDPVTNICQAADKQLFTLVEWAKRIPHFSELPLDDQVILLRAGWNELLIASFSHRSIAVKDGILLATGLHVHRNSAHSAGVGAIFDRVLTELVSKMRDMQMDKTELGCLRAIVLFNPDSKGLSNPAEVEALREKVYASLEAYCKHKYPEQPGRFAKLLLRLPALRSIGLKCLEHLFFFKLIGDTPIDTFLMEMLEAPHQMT

Assay [13] in a line: qHTS assay to identify small molecule antagonists of the farnesoid-X-receptor (FXR) signaling pathway - cell viability counter screen (AID 743221; active = well fitted cell-killing curve with a large enough effect in the repeat runs, not every such curve was filed as active; also: nearly all actives have a fitted effect of over 50% in size). Put shortly:
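Multiplexed counter screen: viability of FXR-bla HEK 293T cells under agonist stimulation by chenodeoxycholic acid (50 uM, final) and test compound for 16 h at 37 C, measured by CellTiter-Glo luminescence in the reporter wells.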

The nature of assay [14]: qHTS assay to identify small molecule antagonists of the vitamin D receptor (VDR) signaling pathway - cell viability counter screen (AID 743225). Also: nearly all actives have a fitted effect of over 50% in size. Also: potency is read from the fitted curve at half-maximal effect. Summed up:
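HEK293T VDR-bla; cpd + 1a,25-(OH)2D3 3 nM final, 16 h 37C/5% CO2; B/G FRET substrate 2 h RT; then CellTiter-Glo 30 min RT, luminescence.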

A short description of assay [15]: qHTS assay to identify small molecule agonists of the AP-1 signaling pathway (AID 1159526; calls by dose curve).
In assay [16] the target is Peroxisome proliferator-activated receptor delta (Homo sapiens) (UniProt Q03181). As to the kind of experiment: qHTS assay to identify small molecule agonists of the peroxisome proliferator-activated receptor delta (PPARd) signaling pathway (AID 743212; calls by dose curve;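 also: HEK293H cells with PPARd UAS beta-lactamase reporter GeneBLAzer system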). Put shortly:
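Beta-lactamase reporter readout: a ratiometric FRET signal from the LiveBLAzer substrate after 2 h at room temperature. Compound exposure at 37 °C in PPARδ-bla HEK293H cells driven by an upstream activator sequence.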

Assay [17] is described as follows: qHTS assay to identify small molecule agonists of the farnesoid-X-receptor (FXR) signaling pathway - cell viability counter screen (AID 743218). Also: nearly all actives have a fitted effect of over 45% in size. Put shortly:
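Viability of FXR-bla HEK 293T cells is measured by ATP-based CellTiter-Glo luminescence following 16 h compound treatment at 37 C and a prior 2 h room-temperature beta-lactamase substrate step.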

Assay [18] deals with Bile acid receptor (Homo sapiens) (UniProt Q96RI1). As to the kind of experiment: qHTS assay to identify small molecule agonists of the farnesoid-X-receptor (FXR) signaling pathway (AID 743220; active = well fitted activation curve with a large enough effect in the signal ratio in the repeat runs, not every such curve was filed as active; the % refers to the signal ratio). Summed up: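 FXR-UAS-bla HEK 293T cells carrying a UAS-driven beta-lactamase reporter were plated for 5 h at 37C/5% CO2, then exposed to DMSO-dissolved Tox21 10K compounds for 16 h at 37C. A LiveBLAzer B/G FRET substrate was loaded for 2 h at room temperature before fluorescence reading.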
Chain of Bile acid receptor (Homo sapiens) (Q96RI1 whole entry, looked up): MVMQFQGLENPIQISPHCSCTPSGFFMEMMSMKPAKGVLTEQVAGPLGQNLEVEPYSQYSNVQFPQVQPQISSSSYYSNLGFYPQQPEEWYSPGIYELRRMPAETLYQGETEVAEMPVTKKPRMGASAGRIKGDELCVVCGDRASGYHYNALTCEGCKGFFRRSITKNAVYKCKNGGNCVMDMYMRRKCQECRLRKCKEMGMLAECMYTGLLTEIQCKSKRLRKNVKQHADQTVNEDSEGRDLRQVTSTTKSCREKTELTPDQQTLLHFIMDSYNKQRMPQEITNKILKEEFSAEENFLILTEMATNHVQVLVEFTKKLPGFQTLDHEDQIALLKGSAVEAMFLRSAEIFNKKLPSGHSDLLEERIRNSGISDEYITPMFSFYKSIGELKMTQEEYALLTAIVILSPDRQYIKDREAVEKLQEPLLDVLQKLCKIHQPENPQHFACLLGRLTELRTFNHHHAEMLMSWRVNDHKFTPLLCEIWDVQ

The target in assay [19] is Peroxisome proliferator-activated receptor delta (Homo sapiens) (UniProt Q03181). As to the kind of experiment: qHTS assay to identify small molecule antagonists of the peroxisome proliferator-activated receptor delta (PPARd) signaling pathway (AID 743215; active = well fitted inhibition curve with a large enough effect in the signal ratio in the repeat runs, not every such curve was filed as active; the % refers to the signal ratio;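 also: cells stimulated with agonist L165041 at 300 nM final during compound exposure; series mostly up to about 62 µM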). Summed up:
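Plated HEK293H PPARd-bla cells rested 5 h at 37 C and 5% CO2. Compound, then agonist L165041 at 300 nM final, was added; 17 h at 37 C followed. Substrate loading, 2 h room temperature, fluorescence measured.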

The target of assay [20] is Bile acid receptor (Homo sapiens) (UniProt Q96RI1). Kind of assay: qHTS assay to identify small molecule antagonists of the farnesoid-X-receptor (FXR) signaling pathway (AID 743217; active = well fitted inhibition curve with a large enough effect in the signal ratio in the repeat runs, not every such curve was filed as active; the % refers to the signal ratio). Summed up: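 Screen of the Tox21 10K library in quantitative HTS format using FXR-UAS-bla HEK 293T reporter cells. Agonist chenodeoxycholic acid, 50 uM final, added with compounds; 16 h incubation at 37 °C; beta-lactamase FRET fluorescence measured.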

Chain of Vitamin D3 receptor (Homo sapiens) (P11473 whole entry, looked up): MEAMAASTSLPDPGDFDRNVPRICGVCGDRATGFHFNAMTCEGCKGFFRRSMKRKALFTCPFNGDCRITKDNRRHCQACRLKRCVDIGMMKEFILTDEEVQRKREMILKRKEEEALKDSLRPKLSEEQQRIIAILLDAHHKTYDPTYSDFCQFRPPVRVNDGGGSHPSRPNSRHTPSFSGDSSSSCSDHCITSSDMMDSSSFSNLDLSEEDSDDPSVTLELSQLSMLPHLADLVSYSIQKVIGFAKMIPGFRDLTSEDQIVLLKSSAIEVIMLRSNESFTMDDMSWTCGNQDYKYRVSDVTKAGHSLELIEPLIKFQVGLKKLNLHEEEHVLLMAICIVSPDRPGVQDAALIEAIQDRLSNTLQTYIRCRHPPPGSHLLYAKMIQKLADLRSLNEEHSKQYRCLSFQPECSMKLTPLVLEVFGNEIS
Chain of Peroxisome proliferator-activated receptor delta (Homo sapiens) (Q03181 whole entry, looked up): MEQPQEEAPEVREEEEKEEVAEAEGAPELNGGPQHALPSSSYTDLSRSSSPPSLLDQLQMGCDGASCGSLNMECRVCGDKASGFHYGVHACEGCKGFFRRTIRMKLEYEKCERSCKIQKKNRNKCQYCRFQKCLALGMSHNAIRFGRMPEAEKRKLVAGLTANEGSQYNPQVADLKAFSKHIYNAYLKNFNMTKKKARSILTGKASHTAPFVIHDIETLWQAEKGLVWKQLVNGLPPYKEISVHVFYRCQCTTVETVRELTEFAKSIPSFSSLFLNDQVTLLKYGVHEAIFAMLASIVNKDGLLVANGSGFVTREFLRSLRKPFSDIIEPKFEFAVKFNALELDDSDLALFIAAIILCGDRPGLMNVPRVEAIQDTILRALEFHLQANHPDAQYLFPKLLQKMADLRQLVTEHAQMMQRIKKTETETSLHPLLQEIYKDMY

Regarding `CN1CCC[C@@H]1c1cccnc1`, the Potency result in assay [1], in [2], in assay [4], in assay [5], in assay [6] and in [7] was “inactive” throughout. In addition, the Potency entry in assay [9], in assay [10], in assay [11] and in assay [12] was “inactive” throughout. In addition, the call in [3] and in assay [8] was inactive.

On to `COc1ccc(C(C)=O)cc1`, for which the Potency result in assay [2], in [13], in [5], in [14], in assay [6] and in [7] was “inactive” in each case. Moreover, the Potency entry in assay [9], in assay [10], in [11] and in [15] was “inactive” in each case. Moreover, in assay [8], the compound was called inactive.

Regarding `Nc1nc(N)c2nc(CNc3ccc(C(=O)N[C@@H](CCC(=O)O)C(=O)O)cc3)cnc2n1`, the results for the Potency in [5], in assay [14] and in assay [7] were 28.8 nM (active), 28.8 nM (active) and 51300 nM (active), respectively. Further, the Potency result in assay [6], in assay [9], in assay [10], in [11] and in assay [15] was “inactive” throughout. Besides, in assay [8], the call was inactive.

As for `CC(=O)O[C@H]1C[C@@H]2CC[C@@H]3[C@H](CC[C@@]4(C)[C@H]3C[C@H]([N+]3(C)CCCCC3)[C@@H]4OC(C)=O)[C@@]2(C)C[C@@H]1N1CCCCC1`, the Potency entry in assay [1], in assay [2], in [17], in assay [13], in [5] and in assay [6] was “inactive” throughout. Further, the Potency result in assay [7], in [9], in assay [10], in assay [11] and in assay [12] was “inactive” each time. For the same compound, the outcome in [16], in assay [18] and in assay [8] was inactive.

In the case of `CCCCOc1ccc(CC(=O)NO)cc1`, the Potency entry in assay [4], in assay [5], in assay [14], in assay [6], in assay [7] and in assay [9] was “inactive” in each case. Moreover, the Potency entry in assay [10], in assay [11] and in assay [15] was “inactive” in each case. In [8], the compound was classed as inactive.

For the compound `O=C1Nc2cc(Cl)ccc2Oc2ccccc21`, the Potency result in assay [1], in assay [2], in assay [17], in assay [13], in assay [4] and in [5] was “inactive” throughout. The Potency result in assay [14], in assay [6], in assay [7], in assay [9], in [10] and in assay [11] was “inactive” each time. Besides, in [12], the Potency result is “inactive”. For the same compound, the outcome in assay [16], in assay [19], in [20], in assay [18], in assay [3] and in assay [8] was inactive.

Turning to `C[C@@H](C1=C(CCN(C)C)Cc2ccccc21)c1ccccn1`, the Potency entry in assay [1], in assay [2], in assay [13], in assay [4], in assay [5] and in assay [6] was “inactive” throughout. Moreover, the Potency result in [7], in assay [9], in [10], in [11] and in assay [12] was “inactive” in each case. The compound was called inactive in assay [16], in assay [19], in assay [20], in assay [18], in [3] and in [8].
